We go through three molecules from PubChem BioAssay.

The nature of test [1]: anti-His antibody binders, primary screen, artefact control for SMM control protein annotation, biochemical, small-molecule microarray, 635 nm fluorescence (AID 1128).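 Note: score merges feature fluorescence with signal-to-noise for each printed compound spot.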 The note with it: anti-His Alexa647 antibody binding, higher = more signal.
The test system of test [2] is Human papillomavirus type 1a E7 protein (residues 1-88). Description: HPV1a E7 small-molecule binders, primary screen, biochemical, small-molecule microarray, residues 1-88, 635 nm (AID 1129). To be noted: small-molecule microarray binding, fluorescence 635 nm; higher = more signal.
Test [3] addresses Focal adhesion kinase 1 (Homo sapiens) (UniProt Q05397). The experiment in a line: small-molecule microarray binders of FAK, primary screen, biochemical, 635/667 nm fluorescence, BSA, DTT (AID 1130).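 Note: composite of spot emission at 667 nm and signal to noise over triplicate slides.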 To be noted: PTK2 binding, 635 nm fluorescence, higher = more signal.
In test [4] the test system is Fibrinogen (Alexa647-labelled). The experiment in a line: fibrinogen binders on compound microarrays, profiling panel, artefact control for SMM control-protein annotation, biochemical, small-molecule microarray, 635/667 nm fluorescence (AID 1131).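 Note: z-score merges 667 nm fluorescence with per-spot signal-to-noise over triplicate slides.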 The note with it: fibrinogen-A647 binding fluorescence, higher = more signal.
For test [5], the target named is Follistatin (Homo sapiens) (UniProt P19883). Description: follistatin binders on small-molecule microarrays, primary screen, biochemical, small-molecule microarray, 635/667 nm fluorescence (AID 1132). To be noted: FST binding, 635 nm fluorescence, higher = more signal.
Follistatin (Homo sapiens), sequence (P19883 whole entry, looked up): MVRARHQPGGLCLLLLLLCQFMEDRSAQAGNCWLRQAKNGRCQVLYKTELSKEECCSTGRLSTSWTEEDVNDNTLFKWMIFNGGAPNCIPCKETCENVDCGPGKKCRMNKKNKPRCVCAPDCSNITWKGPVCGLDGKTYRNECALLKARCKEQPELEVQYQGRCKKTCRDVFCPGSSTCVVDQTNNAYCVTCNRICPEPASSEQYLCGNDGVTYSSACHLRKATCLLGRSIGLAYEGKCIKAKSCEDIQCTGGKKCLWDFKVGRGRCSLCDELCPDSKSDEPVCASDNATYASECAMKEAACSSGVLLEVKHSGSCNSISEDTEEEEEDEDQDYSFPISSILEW
The target of test [6] is Fibroblast growth factor 2 (Homo sapiens) (UniProt P09038). The experiment in a line: FGF2 binders on small-molecule microarrays, primary screen, biochemical, small-molecule microarray, 635/667 nm fluorescence (AID 1133). The note with it: small-molecule microarray binding, FGF2, fluorescence 635/667; higher = more signal.
Fibroblast growth factor 2 (Homo sapiens), sequence (P09038 whole entry, looked up): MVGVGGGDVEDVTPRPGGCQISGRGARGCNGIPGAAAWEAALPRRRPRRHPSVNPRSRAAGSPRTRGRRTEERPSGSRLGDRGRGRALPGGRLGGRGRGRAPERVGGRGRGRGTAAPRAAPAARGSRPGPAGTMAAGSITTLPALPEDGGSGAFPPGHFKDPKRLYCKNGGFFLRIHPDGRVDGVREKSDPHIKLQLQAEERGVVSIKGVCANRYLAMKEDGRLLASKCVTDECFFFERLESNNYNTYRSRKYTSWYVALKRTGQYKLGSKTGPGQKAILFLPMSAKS
A short description of test [7]: mitochondrial membrane potential change in A549 cells, profiling panel, cell-based, JC-1 fluorescence, basal, 24 h, 100 nL (AID 1138).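 Note: A549 lung adenocarcinoma cells under basal conditions with no added stimulus; test concentration not given here.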 The note with it: higher = more signal.
Another test has as its system Lefty1. The experiment in a line: Lefty1 binders on small-molecule microarrays, primary screen, biochemical, small-molecule microarray, 635/667 nm fluorescence (AID 1139). To be noted: small-molecule microarray binding, fluorescence 635/667; higher = more signal.
Test [8] deals with wheat germ agglutinin (Triticum aestivum), Alexa647-labelled. Description: wheat germ agglutinin binders on compound microarrays, profiling panel, artefact control for SMM control-protein annotation, biochemical, small-molecule microarray, 635/667 nm fluorescence (AID 1140).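 Note: score merges 667 nm feature emission with signal to noise over triplicate slides.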 To be noted: WGA-A647 binding, 635 nm fluorescence, higher = more signal.
Test [9] addresses Luciferin 4-monooxygenase (Photinus pyralis) (UniProt P08659). Description: firefly luciferase enzyme inhibitors, primary screen, biochemical, luminescence, purified enzyme, 2006 set (AID 1141).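 Note: cell-free assay with purified firefly luciferase at 100 ng per well in PBS; test concentration not given here.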 The note with it: SteadyGlo luminescence, 30 min, higher = more signal, called active from +8 up or from −8 down.
The test system of test [10] is Wnt5a (protein binding on small-molecule microarray). Description: Wnt5a binders on small-molecule microarray, primary screen, biophysical, 635/667 nm fluorescence (AID 1142).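 Note: fluorescence read at 667 nm with signal to noise per printed feature.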 The note with it: 635 nm fluorescence, higher = more signal.
A short description of test [11]: cell viability in Huh7 cells, primary screen, cytotoxicity control for HCV replication inhibitor project, CellTiter-Glo luminescence, basal, 48 h (AID 1143).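 Note: Huh7 hepatoma cells carrying a hepatitis C replication reporter with no stimulus; test concentration not given here.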 The note with it: Huh7 HCV replicon, higher = more signal, called active from +8 up or from −8 down. Background: In ATP-based viability assays light output follows the ATP content of the culture.
Test [12] in a line: P. aeruginosa biofilm formation inhibitors, primary screen, PAO1 strain, BacTiter-Glo luminescence, LB-PBS (AID 1144). To be noted: 12 h, higher = more signal.
A short description of test [13]: CREB reporter modulators without forskolin, primary screen, cell-based, PC12, CRE-LacZ reporter, unstimulated (AID 1145). To be noted: no forskolin, luminescence, 4.5 h, higher = more signal, called active from +8 up or from −8 down.
A short description of test [14]: CREB reporter modulators under forskolin, primary screen, cell-based, PC12, CRE-LacZ reporter, forskolin-stimulated (AID 1146).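 Note: PC12 cells with 6xCRE LacZ reporter stimulated by forskolin 10 µM; beta-galactosidase reporter signal reflecting CREB driven transcription.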 The note with it: luminescence, 4.5 h, higher = more signal, called active from +8 up or from −8 down.
Test [15] concerns the target Streptavidin (Streptomyces avidinii) (UniProt P22629). Description: streptavidin binders on small-molecule microarray, primary screen, artefact control for SMM compound annotation, biophysical, 635/667 nm fluorescence (AID 1147).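 Note: signal reflects streptavidin binding to arrayed compounds as a control protein.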 To be noted: streptavidin binding, higher = more signal.
Test [16] is described as follows: small-molecule binders of probe aInhba, primary screen, biochemical, small-molecule microarray, 635/667 nm fluorescence (AID 1148).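 Note: score merges 667nm spot fluorescence with signal-to-noise for antibody binding to printed compounds.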 The note with it: higher = more signal.
Test [17] has as its target Torsin-1A (Homo sapiens) (UniProt O14656). The experiment in a line: torsin A binders from cell lysate, primary screen, small-molecule microarray, wild-type, 635/667 nm (AID 1149). The note with it: COS7 hTOR1A-WT lysate, 635 nm fluorescence, higher = more signal.
Test [18] shares this target. Description: small-molecule binders of mutant TOR1A in lysate, primary screen, cell lysate, small-molecule microarray, COS7 lysate, 635/667 nm fluorescence (AID 1150).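 Note: score pools 667 nm emission and signal to noise measuring lysate protein binding.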 To be noted: COS7 hTOR1A mutant lysate, 635 nm fluorescence, higher = more signal.
Test [19] deals with Sonic hedgehog protein (Shh). The experiment in a line: small-molecule binders of Shh protein, primary screen, biochemical, small-molecule microarray, 635/667 nm fluorescence (AID 1151).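 Note: Shh protein binding to compounds spotted on small-molecule microarray slides; score combines spot fluorescence intensity with signal-to-noise across triplicate slides.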 The note with it: small-molecule microarray binding, 635 nm fluorescence; higher = more signal.

Activity calls are given as the source filed them. Unless noted, the rule behind the calls is not given here.

Torsin-1A (Homo sapiens), sequence (O14656 whole entry, looked up): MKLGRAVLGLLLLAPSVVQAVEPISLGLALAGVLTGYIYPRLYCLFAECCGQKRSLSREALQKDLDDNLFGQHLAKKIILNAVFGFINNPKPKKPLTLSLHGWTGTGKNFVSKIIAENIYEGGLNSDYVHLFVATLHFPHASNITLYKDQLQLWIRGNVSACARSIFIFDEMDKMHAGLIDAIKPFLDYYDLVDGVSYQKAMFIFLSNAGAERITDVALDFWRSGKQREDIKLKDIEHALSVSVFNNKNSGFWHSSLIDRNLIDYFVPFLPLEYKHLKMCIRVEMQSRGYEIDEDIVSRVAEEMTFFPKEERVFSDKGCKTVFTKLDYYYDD
Luciferin 4-monooxygenase (Photinus pyralis), sequence (P08659 whole entry, looked up): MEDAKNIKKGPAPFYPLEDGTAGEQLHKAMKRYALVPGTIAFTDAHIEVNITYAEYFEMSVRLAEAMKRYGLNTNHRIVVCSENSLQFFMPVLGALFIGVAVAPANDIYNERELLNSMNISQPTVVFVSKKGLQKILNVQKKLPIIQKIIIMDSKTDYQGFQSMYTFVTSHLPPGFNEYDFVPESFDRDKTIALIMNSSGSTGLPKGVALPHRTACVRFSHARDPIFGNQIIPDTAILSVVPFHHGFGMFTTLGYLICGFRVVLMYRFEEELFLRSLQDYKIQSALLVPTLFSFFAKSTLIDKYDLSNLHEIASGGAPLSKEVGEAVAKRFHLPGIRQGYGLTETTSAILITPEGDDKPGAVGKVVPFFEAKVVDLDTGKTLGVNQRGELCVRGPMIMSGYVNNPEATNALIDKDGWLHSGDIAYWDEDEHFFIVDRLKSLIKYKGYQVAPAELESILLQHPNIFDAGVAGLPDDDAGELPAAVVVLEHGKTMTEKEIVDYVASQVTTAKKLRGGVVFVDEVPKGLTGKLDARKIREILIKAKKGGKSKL
Streptavidin (Streptomyces avidinii), sequence (P22629 whole entry, looked up): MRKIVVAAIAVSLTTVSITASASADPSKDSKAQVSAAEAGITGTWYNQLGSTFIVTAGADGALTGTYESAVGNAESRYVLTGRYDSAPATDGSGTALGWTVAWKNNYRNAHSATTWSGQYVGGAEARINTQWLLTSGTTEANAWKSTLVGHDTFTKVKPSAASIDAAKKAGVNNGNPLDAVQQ
Focal adhesion kinase 1 (Homo sapiens), sequence (Q05397 whole entry, looked up): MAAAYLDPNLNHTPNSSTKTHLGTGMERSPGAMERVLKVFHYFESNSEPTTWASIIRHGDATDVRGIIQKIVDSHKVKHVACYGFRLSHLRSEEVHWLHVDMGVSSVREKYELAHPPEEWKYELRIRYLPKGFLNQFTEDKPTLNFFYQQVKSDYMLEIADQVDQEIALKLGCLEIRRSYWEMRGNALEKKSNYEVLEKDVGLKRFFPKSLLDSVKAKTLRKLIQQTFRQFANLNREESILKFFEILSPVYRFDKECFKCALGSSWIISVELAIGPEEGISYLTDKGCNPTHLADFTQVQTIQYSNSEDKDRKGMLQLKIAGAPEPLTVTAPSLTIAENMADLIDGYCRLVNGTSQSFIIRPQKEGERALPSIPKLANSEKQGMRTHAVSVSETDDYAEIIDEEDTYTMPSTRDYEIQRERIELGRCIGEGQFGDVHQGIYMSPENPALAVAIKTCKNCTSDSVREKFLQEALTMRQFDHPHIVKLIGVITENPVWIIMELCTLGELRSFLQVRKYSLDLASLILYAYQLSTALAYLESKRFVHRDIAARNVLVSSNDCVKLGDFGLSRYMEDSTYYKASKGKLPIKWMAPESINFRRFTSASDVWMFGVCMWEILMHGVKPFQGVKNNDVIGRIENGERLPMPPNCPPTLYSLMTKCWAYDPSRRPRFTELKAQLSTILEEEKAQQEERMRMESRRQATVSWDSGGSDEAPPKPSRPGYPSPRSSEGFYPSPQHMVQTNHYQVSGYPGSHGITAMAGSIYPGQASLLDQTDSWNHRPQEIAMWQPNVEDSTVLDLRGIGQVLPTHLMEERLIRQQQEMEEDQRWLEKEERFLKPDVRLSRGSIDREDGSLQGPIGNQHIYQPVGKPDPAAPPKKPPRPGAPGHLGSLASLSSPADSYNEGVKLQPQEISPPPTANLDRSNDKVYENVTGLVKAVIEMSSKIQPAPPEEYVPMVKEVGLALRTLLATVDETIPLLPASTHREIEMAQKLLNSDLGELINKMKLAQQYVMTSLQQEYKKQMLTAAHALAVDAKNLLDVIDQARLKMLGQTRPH

As to `C=CCNC(=O)[C@@H]1[C@H]2C(=O)O[C@H](c3ccccc3)[C@H](c3ccccc3)N2[C@H](c2ccc(OCCO)cc2)[C@@]12C(=O)Nc1ccc(C#CCCO)cc12`, the composite z-score in test [1] was 2.72; in test [2], 1.19; in [3] it was 1.17; in test [4], 0.979; in [5], 1.16; in [6], 1.68. In addition, the composite z-score with Lefty1 was 1.52; in test [8], 0.687; in test [10], 0.847; in test [15], 1.6; in test [16], 1.15; with Torsin-1A (Homo sapiens) [17], 1.26. The results for the composite z-score (with Torsin-1A (Homo sapiens) [18]; in test [19]) were 1.17 and 1.59, respectively. Moreover, the z-score is 0.103 in [7]; -0.947 (inactive) in [9]; -0.625 (inactive) in test [11]; -0.796 (inactive) in [12]; -0.141 (inactive) in [13]; -0.118 (inactive) in test [14].
On to `CC(C)(C)OC(=O)CC[C@@]1(C(N)=O)N=C(c2ccc(OCCCO)cc2)O[C@@H]1c1ccccc1`, for which the composite z-score in test [1] was 1.27; in [2], 1.13; in test [3], 0.754; in [4], 0.971; in test [5], 0.136; in [6], -0.343. Besides, the composite z-score in the test with Lefty1 is -0.0503; in test [8], 0.178; in test [10] it was 0.22; in test [15] it was 0.818; in test [16] it was -0.0533; with Torsin-1A (Homo sapiens) [17], 0.361. Moreover, the composite z-score in the test with Torsin-1A (Homo sapiens) [18] was 1.42; in test [19], -0.954. For the same molecule, the z-score in test [7] was -0.655; in test [9], -0.637 (inactive); in test [11], -0.0043 (inactive); in test [12], -0.256 (inactive); in [13], 1.5 (inactive); in test [14], -1.12 (inactive).
Regarding `COc1ccc([Si](C)(C)[C@H]2[C@H](CCO)O[C@@]3(C(=O)N(C)c4c(Br)cc(C)cc43)[C@@H]2C)cc1`, the composite z-score in [1] came to 0.494; in test [2] it was 0.969; in [3], 0.295; in test [4] it was 0.15; in test [5], 0.675; in test [6] it was 0.425. The composite z-score is 0.486 with Lefty1; 0.773 in [8]; -0.0092 in test [10]; 0.0036 in test [15]; -0.0523 in test [16]; 1.15 with Torsin-1A (Homo sapiens) [17]. For the same molecule, the composite z-score with Torsin-1A (Homo sapiens) [18] stood at 0.105; in test [19], 1.29. The z-score is -1.69 in test [7]; 0.481 (inactive) in test [9]; -8.05 (active) in test [11]; -1 (inactive) in [12]; 15.2 (active) in [13]; -3.2 (inactive) in test [14].
